# Reference: PubChem BioAssay (Tox21)
# Results filed as inconclusive are left out. Activity calls are given as the source filed them. The call rests on the fitted dose curve; in most records, active means well fitted inhibition curve with a large enough effect in the signal ratio in the repeat runs (not every such curve was filed as active); inconclusive means weak or mixed curves, or effect the other way; inactive means no such curve, though single readings can be large or run the other way; the % refers to the signal ratio.
# Target: Peroxisome proliferator-activated receptor delta (Homo sapiens) (UniProt Q03181)
# Experiment: qHTS assay to identify small molecule antagonists of the peroxisome proliferator-activated receptor delta (PPARd) signaling pathway (AID 743215);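 further: cells stimulated with agonist L165041 at 300 nM final during compound exposure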
# Settings: HEK293H PPARd-UAS-bla, beta-lactamase FRET ratio, antagonist, 17 h; series mostly up to 62 µM; ratio activity, negative = inhibition: at the top concentration
# Description: U.S. Tox21 Program National Center for Advancing Translational Sciences [NCATS] NIH Chemical Genomics Center [NCGC] U.S. Environmental Protection Agency [EPA] National Institutes of Environmental Health Sciences [NIEHS] National Toxicology Program [NTP] U.S. Food and Drug Administration [FDA] Tox21 Assay Overview: The peroxisome proliferator-activated receptors (PPARs) are lipid-activated transcription factors of the nuclear receptor superfamily with three distinct subtypes namely PPAR alpha, PPAR delta (PPARd) and PPAR gamma. All these subtypes heterodimerizes with Retinoid X receptor (RXR) and have different physiological functions. […] To identify the compounds that inhibit PPAR-delta signaling, GeneBLAzer PPAR delta UAS-bla HEK293H cell line (Invitrogen, Carlsbad, CA, USA) containing a beta-lactamase reporter gene under the control of an Upstream Activator Sequence (UAS) was used to screen the Tox21 compound library.
# Tox21 Assay Protocol Summary: PPARd-bla cells were dispensed at 3000 cells/5uL/well in 1536-well black wall/clear bottom plates using a Multidrop Combi (Thermo Fisher Scientific, Waltham, MA) dispenser. After the assay plates were incubated at 37 C and 5% CO2 for 5 h, 23 nL of compounds dissolved in DMSO, positive controls or DMSO only was transferred to the assay plate by a Pintool station (Kalypsys, San Diego, CA), followed by addition of 1ul L165041 (300 nM, final concentration in the wells). The assay plates were incubated at 37 C for 17 h, and then 1 uL of LiveBLAzerTM B/G FRET substrate was added using a Bioraptr Flying Reagent Dispenser (FRD) workstation (Beckman Coulter, Indianapolis, IN, USA). The assay plates were incubated at room temperature for 2 h and fluorescence intensity was measured by an Envision plate reader (PerkinElmer, Shelton, CT).
# On the % scale 0 is the no-effect control and ±100 the full control effect.
# Chain of Peroxisome proliferator-activated receptor delta (Homo sapiens) (Q03181 whole entry, looked up): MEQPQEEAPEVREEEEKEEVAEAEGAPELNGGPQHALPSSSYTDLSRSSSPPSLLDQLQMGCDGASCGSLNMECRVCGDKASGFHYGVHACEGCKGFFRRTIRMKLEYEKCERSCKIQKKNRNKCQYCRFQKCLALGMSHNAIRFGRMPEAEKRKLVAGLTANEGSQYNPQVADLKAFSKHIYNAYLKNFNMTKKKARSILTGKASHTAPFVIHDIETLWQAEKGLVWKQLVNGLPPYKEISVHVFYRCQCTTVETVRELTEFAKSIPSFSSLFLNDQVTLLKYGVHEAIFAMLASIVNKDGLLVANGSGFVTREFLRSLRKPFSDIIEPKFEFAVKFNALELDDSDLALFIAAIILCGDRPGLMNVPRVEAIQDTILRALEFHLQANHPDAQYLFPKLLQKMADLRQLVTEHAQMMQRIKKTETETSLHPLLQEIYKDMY
row,SMILES,"ratio activity, negative = inhibition"
1,CCN(CC)CCOC(=O)C(c1ccccc1)C1CCCCC1 (stereo not given),-25.1% (inactive)
2,CCOC(=O)c1cccnc1,1.8% (inactive)
3,O=C(OCCc1ccccc1)c1ccccc1,1.37% (inactive)
4,O=C(O)c1ccccc1Cl,-0.717% (inactive)
5,CN(C)C(=O)NC1(c2ccccc2)CCN(CC[C@@]2(c3ccc(F)c(F)c3)CN(C(=O)c3ccccc3)CCO2)CC1,-5.02% (inactive)
6,Cc1c(N)cccc1[N+](=O)[O-],13.3% [at 80.4 µM] (inactive)
7,C=C(C)C(=O)OCCO,-10.1% [at 80.4 µM] (inactive)
8,C=CCOc1ccccc1OCC(O)CNC(C)C (stereo not given),0.645% (inactive)
9,COCC(C)OC(C)=O (stereo not given),-9.09% (inactive)
10,O=[N+]([O-])c1cccc(S(=O)(=O)O)c1,-0.865% [at 80.4 µM] (inactive)
11,CN1C[C@H]2c3ccccc3Oc3ccc(Cl)cc3[C@@H]2C1,2.84% (inactive)
12,CCCCCCc1ccc(-c2ccc(C#N)cc2)cc1,10% (inactive)
13,O=C1OC(=O)C2C3C=CC(C3)C12 (stereo not given),9.08% (inactive)
14,CC(C)(O)c1ccc(CNC(=O)c2cccnc2Oc2ccc(F)cc2)cc1,14.1% (inactive)
15,O=[N+]([O-])c1ccc(NCCO)c(OCCO)c1,7.15% (inactive)
16,C/C=C/C(=O)CC,2.27% [at 13.7 µM] (inactive)
17,O=C1CCC(=O)O1,4.53% [at 80.4 µM] (inactive)
18,c1ccc(CNCCNCc2ccccc2)cc1,-18.1% (inactive)
19,Cc1[nH]c(C)c(Cl)c(=O)c1Cl,-4.14% [at 28.9 µM] (inactive)
20,C/C=C(/C(=C/C)c1ccc(OC(C)=O)cc1)c1ccc(OC(C)=O)cc1,-24.1% (inactive)

row,SMILES,"ratio activity, negative = inhibition"
1,O=C(O)CNCC(=O)O,-0.396% [at 6.26 µM] (inactive)
2,COc1cc2c(cc1OC)C(C(C(=O)N(CCc1ccc(OC)c(OC)c1OC)CCc1ccc(OC)c(OC)c1OC)c1ccccc1)=NCC2 (stereo not given),-0.476% (inactive)
3,COc1cc2nc(N(C)CCCNC(=O)C3CCCO3)nc(N)c2cc1OC (stereo not given),15.8% (inactive)
4,CC[N+]1(CC)CCC(=C(c2ccccc2)c2ccccc2)C1C (stereo not given),2.53% (inactive)
5,CCCCC1=NC2(CCCC2)C(=O)N1Cc1ccc(-c2ccccc2-c2nn[nH]n2)cc1,9.81% (inactive)
6,O=C(NCCO[N+](=O)[O-])c1cccnc1,-2.94% (inactive)
7,CCOc1ccc(O)cc1,0.974% (inactive)
8,CC(C)CC(=O)C1C(=O)c2ccccc2C1=O,-22.6% (inactive)
9,OCCNCc1ccccc1,17.6% (inactive)
10,O=C1[C@H]2CCCC[C@H]2C(=O)N1CCCCN1CCN(c2nsc3ccccc23)CC1,4.13% (inactive)
11,C[C@@H](c1ncncc1F)C(O)(Cn1cncn1)c1ccc(F)cc1F (stereo not given in full),-2.48% (inactive)
12,Cc1ccc(N=Nc2c(O)c(C(=O)O)cc3ccccc23)c(S(=O)(=O)O)c1,3.93% (inactive)
13,C/C=C/C=C/CO,3.63% (inactive)
14,O=C(O)C(S)C(S)C(=O)O (stereo not given),-9.55% (inactive)
15,O=C(CS)Nc1ccccc1,-26.8% (inactive)
16,OCc1cc(C(O)CNCCCCCCOCCCCc2ccccc2)ccc1O (stereo not given),2.2% (inactive)
17,CCCCC,0.829% (inactive)
18,O=C(Cl)c1cc(C(=O)Cl)cc(C(=O)Cl)c1,15.2% (inactive)
19,CC(=O)c1ccc2c(c1)N(CCCN(C)C)c1ccccc1S2,-6.79% (inactive)
20,CCCCCCCCCCO[C@@H]1O[C@H](CO)[C@@H](O)[C@H](O)[C@H]1O,-8.32% (inactive)
